Measurements published in the supplement of paper PMC12024424.
Where a name gives a salt, the structure may show the parent alone.

Tests used:
[1] = system: Staphylococcus aureus Sa2 (MRSA, cystic fibrosis isolate); test: growth reduction vs untreated control (OD550); higher = stronger antibacterial activity; settings: 0.1 mM; 24 h
Protocol: (§1)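 Single-dose screen of the MedChem Express Drug Repurposing Library (0.1 mM, 1% DMSO) against planktonic MRSA S. aureus Sa2 (CF isolate) in TSB in 96-well plates, 37 °C aerobic, 24 h. Assays were run in triplicate and repeated twice.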

[2] = system: Staphylococcus aureus Sa2 (MRSA, cystic fibrosis isolate); test: growth reduction vs untreated control (viable cell count); higher = stronger antibacterial activity; extreme values may be limits of the assay; settings: 0.1 mM; 24 h
Protocol: as §1

Structure (SMILES)	growth reduction [1]	growth reduction [2]
CC1(C)CCC(C)(C)c2cc(Cn3cccn3)c(/C=C/c3ccc(C(=O)O)cc3)cc21 [Palovarotene]	100%	100%
CC1=C(C)C(=O)C(CCCCCCCCCC[P+](c2ccccc2)(c2ccccc2)c2ccccc2)=CC1=O [Visomitin]	100%	100%
C[C@@H](NCCCc1cccc(C(F)(F)F)c1)c1cccc2ccccc12 [Cinacalcet]	97.4%	100%
Cc1cc(Nc2ncc(Cl)c(Nc3ccccc3S(=O)(=O)C(C)C)n2)c(OC(C)C)cc1C1CCNCC1 [Ceritinib dihydrochloride]	100%	100%
OCc1cc([C@@H](O)CNCCCCCCOCCOCc2c(Cl)cccc2Cl)ccc1O [Vilanterol]	99.9%	100%
CC(C)C[C@@H](C(=O)N[C@H](C(=O)OC1CCCC1)c1ccccc1)[C@H](O)C(=O)NO [Tosedostat]	100%	100%
Cc1ccc(C(=O)N(CCCN)[C@@H](c2nc3cc(Cl)ccc3c(=O)n2Cc2ccccc2)C(C)C)cc1 [Ispinesib]	100%	100%
CNC(=O)c1cc(Oc2ccc(NC(=O)Nc3ccc(Cl)c(C(F)(F)F)c3)cc2)ccn1 [Sorafenib]	93.5%	–
O=C(O)Cc1ccc(Cc2cc(-c3cccc(Cl)c3)nc(C(F)(F)F)c2)cc1	100%	100%
O=C(O)CNC(=O)c1c(=O)cc(CCc2ccccc2)n2[nH]cnc12 [Enarodustat]	93.3%	92%
Cc1ccc(Sc2ccccc2N2CCNCC2)c(C)c1 [Vortioxetine (hydrobromide)]	100%	100%
CCCCCCCCCCCC[N+](C)(C)CCOc1ccccc1 [Domiphen (bromide)]	100%	100%
O=C(NC[C@H]1CN(c2ccc(N3CCOCC3=O)cc2)C(=O)O1)c1ccc(Cl)s1 [Rivaroxaban]	100%	100%
CC(OC(=O)NCC1(CC(=O)O)CCCCC1)OC(=O)C(C)C (configuration not stated) [Gabapentin enacarbil]	90.4%	–
O=C(O)c1ccc2c(c1)CCCC(c1ccc(Cl)cc1Cl)=C2c1ccc(O[C@H]2CCN(CCCF)C2)cc1	100%	100%
N#Cc1ccc(Oc2ccc3c(c2)COB3O)cc1 [Crisaborole]	100%	100%
Cn1c(O)c(C2=c3ccccc3=NC2=O)c2ccccc21 [Meisoindigo]	100%	100%
O=C(O)c1cc(-c2ccc(F)cc2F)ccc1O [Diflunisal]	93.6%	98%
COCCNCc1ccc(-c2cc3nccc(Oc4ccc(NC(=O)C5(C(=O)Nc6ccc(F)cc6)CC5)cc4F)c3s2)nc1 [Sitravatinib]	100%	–
C[C@]1(O)C[C@@H](c2nc(-c3ccc4ccc(-c5ccccc5)nc4c3)c3c(N)nccn32)C1 [Linsitinib]	100%	100%
CCCCCNC(=N)N/N=C/c1c[nH]c2ccc(OC)cc12 [Tegaserod (maleate)]	100%	–

Structure (SMILES)	growth reduction [1]	growth reduction [2]
Cc1ccc(C#Cc2ccc(S(=O)(=O)N[C@H](Cc3c[nH]c4ccccc34)C(=O)O)s2)cc1	98.4%	–
C1CCC(C(CC2CCCCN2)C2CCCCC2)CC1 (configuration not stated) [Perhexiline maleate]	100%	100%
COc1cccc(-c2ccc(NC(=O)C3=C(C(=O)O)CCC3)c(F)c2)c1 [Vidofludimus]	93%	99%
Cc1cc(O[C@@H](CCC(F)(F)F)c2ccc(C(=O)NCCC(=O)O)cc2)cc(C)c1-c1ccc(C(C)(C)C)cc1 [Adomeglivant]	100%	100%
NC(=O)N1CCC(CC(=O)N2CCC([C@H]3c4ncc(Br)cc4CCc4cc(Cl)cc(Br)c43)CC2)CC1 [Lonafarnib]	94.3%	96%
COc1cccc2c1C(=O)c1c(O)c3c(c(O)c1C2=O)C[C@@](O)(C(=O)CO)C[C@@H]3O[C@H]1C[C@H](N)[C@@H](O)[C@H](C)O1 [Epirubicin (hydrochloride)]	95%	100%
C=CC(=O)Nc1cccc(Oc2nc(Nc3ccc(N4CCN(C)CC4)c(F)c3)nc3[nH]ccc23)c1 [Avitinib (maleate)]	100%	99%
O=C(Nc1ccccc1)c1ccccc1O [Salicylanilide]	91.4%	93%
COc1cc([C@@H]2c3cc4c(cc3[C@@H](O[C@@H]3O[C@@H]5CO[C@@H](c6cccs6)O[C@H]5[C@H](O)[C@H]3O)[C@H]3COC(=O)[C@H]23)OCO4)cc(OC)c1O [Teniposide]	100%	100%
CN(Cc1cnc2nc(N)nc(N)c2n1)c1ccc(C(=O)N[C@@H](CCC(=O)O)C(=O)O)cc1 [Methotrexate]	94.1%	95%
Cc1ccc(C(=O)Nc2ccc(CN3CCN(C)CC3)c(C(F)(F)F)c2)cc1C#Cc1cnc2[nH]ncc2c1	100%	100%
CC/C(=C(/CC)c1ccc(O)cc1)c1ccc(O)cc1 [Diethylstilbestrol]	100%	100%
CCCCCCCCc1ccc(CCC(N)(CO)CO)cc1 [Fingolimod (hydrochloride)]	100%	100%
Cc1ccc2c(=O)c3cccc(CC(=O)O)c3oc2c1C [Vadimezan]	100%	100%
CC(C)(C)c1cc(C(C)(C)C)c(NC(=O)c2c[nH]c3ccccc3c2=O)cc1O [Ivacaftor]	95.3%	99%
Cc1cccc(/C=N/Nc2cc(N3CCOCC3)nc(OCCc3ccccn3)n2)c1 [Apilimod]	100%	93%
CN1CCN(c2ccc(C(=O)Nc3n[nH]c4ccc(Cc5cc(F)cc(F)c5)cc34)c(NC3CCOCC3)c2)CC1 [Entrectinib]	100%	96%
C=CC[C@@H]1/C=C(\C)C[C@H](C)C[C@H](OC)[C@H]2O[C@@](O)(C(=O)C(=O)N3CCCC[C@H]3C(=O)O[C@H](/C(C)=C/[C@@H]3CC[C@@H](O)[C@H](OC)C3)[C@H](C)[C@@H](O)CC1=O)[C@H](C)C[C@@H]2OC [Tacrolimus (monohydrate)]	100%	100%
Cc1c2c(nn1C)CSCc1cc(n(C)n1)CSc1cc(c3ccccc3c1)OCCCc1c(C(=O)O)n(C)c3c-2c(Cl)ccc13	100%	100%
CO[C@@H](Cc1ccc(OCCc2nc(-c3ccccc3)oc2C)c2ccsc12)C(=O)O [Aleglitazar]	92.2%	90%
COc1cc(C(=O)O)ccc1NC(=O)[C@@H]1N[C@@H](CC(C)(C)C)[C@](C#N)(c2ccc(Cl)cc2F)[C@H]1c1cccc(Cl)c1F [Idasanutlin]	100%	100%

Structure (SMILES)	growth reduction [1]	growth reduction [2]
CNC(=O)c1cc(Oc2ccc(NC(=O)Nc3ccc(Cl)c(C(F)(F)F)c3)c(F)c2)ccn1 [Regorafenib (Hydrochloride)]	100%	100%
NC(=O)N1c2ccccc2C[C@H](O)c2ccccc21 [Eslicarbazepine]	92.7%	94%
CCN(CC)CCN(Cc1ccc(-c2ccc(C(F)(F)F)cc2)cc1)C(=O)Cn1c(SCc2ccc(F)cc2)nc(=O)c2c1CCC2 [Darapladib]	100%	100%
O=C(O)C1(c2ccc(-c3ccc(Cl)c(Cl)c3)c(F)c2)CC1 [Itanapraced]	100%	100%
CC(C)(C)C(=O)Oc1ccc(S(=O)(=O)Nc2ccccc2C(=O)NCC(=O)O)cc1 [Sivelestat (sodium)]	92.9%	93%
OCCN1CCN(CC/C=C2/c3ccccc3Sc3ccc(C(F)(F)F)cc32)CC1 [Flupentixol dihydrochloride]	100%	100%
Clc1ccc(CCC(Cn2ccnc2)Sc2c(Cl)cccc2Cl)cc1 (configuration not stated) [Butoconazole (nitrate)]	100%	100%
Cc1ncc(NC(=O)c2ccc(CN3CCN(C)CC3)c(C(F)(F)F)c2)cc1Nc1nccc(-c2cccnc2)n1 [Flumatinib]	100%	100%
NCCCC[C@H](NC(=O)[C@@H](NC(=O)[C@H](Cc1c[nH]c2ccccc12)NC(=O)[C@H](CCCCN)NC(=O)[C@H](CCCCN)NC(=O)[C@H](Cc1c[nH]c2ccccc12)NC(=O)[C@H](Cc1c[nH]c2ccccc12)NC(=O)[C@H](CCCCN)NC(=O)[C@@H](N)CCCCN)C(c1ccccc1)c1ccccc1)C(N)=O	100%	100%
CCOC(=O)Nc1ccc(NCc2ccc(F)cc2)nc1N [Flupirtine (Maleate)]	100%	96%
Cc1cc2c(F)c(Oc3ncnn4cc(OC[C@@H](C)OC(=O)[C@H](C)N)c(C)c34)ccc2[nH]1 [Brivanib (alaninate)]	100%	100%
CC(C)c1c(C(=O)Nc2ccccc2)c(-c2ccccc2)c(-c2ccc(F)cc2)n1CC[C@@H](O)C[C@@H](O)CC(=O)O [Atorvastatin (hemicalcium salt)]	99.7%	98%
C#C[C@]1(O)CC[C@H]2[C@@H]3CCc4cc(O)ccc4[C@H]3CC[C@@]21C [Ethynyl Estradiol]	99.9%	100%
C=C[C@@H]1C[C@]1(NC(=O)[C@@H]1C[C@@H](Oc2ncc(OC)c3ccc(Cl)cc23)CN1C(=O)[C@@H](NC(=O)OC(C)(C)C)C(C)(C)C)C(=O)NS(=O)(=O)C1CC1 [Asunaprevir]	100%	100%
CC(OC(=O)c1ccc(Cc2c(O)c3ccccc3oc2=O)cc1)(C(F)(F)F)C(F)(F)F [Tecarfarin]	100%	100%
C=CCc1ccc(O)c(-c2cc(CC=C)ccc2O)c1 [Magnolol]	100%	100%
Oc1c(I)cc(Cl)c2cccnc12 [Clioquinol]	100%	100%
O=c1ccc2ccc(O)c(O)c2o1 [Daphnetin]	94.5%	98%
C#C[C@]1(O)CC[C@H]2[C@@H]3CCC4=CCCC[C@@H]4[C@H]3C(=C)C[C@@]21CC [Desogestrel]	99.4%	100%
